# Results taken from PubChem BioAssay (NCATS).
# Results filed as inconclusive are left out. Unmarked numbers belong to inactive results. Activity calls are given as the source filed them. Calls come from the whole dose curve; as a rule, active = well fitted cell-killing curve with a large enough effect; inconclusive = small, poorly fitted or top-dose-only effect, or effect the other way; inactive = no such curve, though single readings can be large or run the other way.
# Assay: Viability qHTS for spleen associated tyrosine kinase inhibitor (SYKi) naive MV4-11 cells (AID 1963823); note: nearly all actives have a fitted effect of over 40% in size
# Conditions: MV4-11 AML viability, CellTiter-Glo luminescence, 72 h; series mostly up to 45 µM; viability (% of control): at the top concentration
# Procedure, shortened: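 Seeding of 500 SYKi-naive MV4-11 cells per well onto pre-dispensed compounds preceded a 72 hr incubation at 37 C. Luminescent CellTiter-Glo signal, read after 10 min at room temperature, reflected viable cells.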
# Potency is the fitted concentration of half-maximal effect.
Structure (SMILES),viability (% of control),Potency
CC(N)C(=O)OC(C)(C)Cc1ccc(Cl)cc1 (centres undefined),58.1%,–
O=C1OC2(c3ccccc31)c1cc(I)c(O)c(I)c1Oc1c2cc(I)c(O)c1I,53.5%,–
COC[C@@H](c1ccc(C(F)(F)F)cc1)N1CCN(C2(C)CCN(C(=O)c3c(C)ncnc3C)CC2)C[C@@H]1C,63%,–
N#C/C(=C\c1ccc(O)c(O)c1)C(=O)NCc1ccccc1,–,13.2 µM (active)
C[C@]12CCC3=C4CCC(=O)C=C4CC[C@H]3[C@@H]1CC[C@@]2(O)CC#N,84%,–
CCOC(=O)N1CCN(/[N+]([O-])=N/Oc2ccc([N+](=O)[O-])cc2[N+](=O)[O-])CC1,–,2.95 µM (active)
Cc1ccc(O)c(-n2nc3ccccc3n2)c1,99.7%,–
O=C(O)C1(C(=O)O)CCC1.[NH2-].[NH2-].[Pt+2],55.2%,–
CC1=C(/C=C/C(C)=C/C=C/C(C)=C/C=C/C=C(C)/C=C/C=C(C)/C=C/C2=C(C)CCCC2(C)C)C(C)(C)CCC1,–,23.5 µM (active)
COC1(c2sc3c(N4CCOCC4)nc(-c4cnc(N)nc4)nc3c2C)COC1,–,0.231 µM (active)
CC(C)(C)NCC(O)c1cc(O)cc(O)c1 (centres undefined),41.3%,–
CN1CCN(c2ccc(-c3cccc(CN4CCOCC4)c3)cc2NC(=O)c2c[nH]c(=O)cc2C(F)(F)F)CC1,62.2%,–
CSc1ccc(/C=C2/C(C)=C(CC(=O)O)c3cc(F)ccc32)cc1,67%,–
C[N+](C)(CCOc1ccccc1)Cc1cccs1,78.4%,–
Cc1c(-c2ccc(-c3ccccc3F)cc2)nc2ccc(F)cc2c1C(=O)O,–,0.148 µM (active)
O=C(O)c1ccc(-n2nc(-c3ccccc3O)nc2-c2ccccc2O)cc1,–,16.8 µM (active)
Cc1cc(O)cc2c1[C@]1(C)CC[C@H]3C(C)(C)CCC[C@]3(C)[C@H]1C2,65.3% [at 4.97 µM],–

# Assay: Viability qHTS for spleen associated tyrosine kinase inhibitor (SYKi) drug resistant MV4-11 cells (AID 1963824); note: nearly all actives have a fitted effect of over 35% in size
# Conditions: SYKi-resistant MV4-11 viability, CellTiter-Glo, 72 h; series mostly up to 45 µM; viability, % of control: at the top concentration
# Procedure, shortened: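 SYK-inhibitor-resistant MV4-11 AML cells were seeded at 500 per well onto compound and cultured 72 hours (37 °C, 5% CO2). CellTiter-Glo was then added, and after 10 min at room temperature, luminescence gave viability.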
Structure (SMILES),"viability, % of control",Potency
COc1cccc(NCCC2(c3ccccc3)CC(C)(C)OC(C)(C)C2)c1,102%,–
CO[C@H]1C[C@@H]2CC[C@@H](C)[C@@](O)(O2)C(=O)C(=O)N2CCCC[C@H]2C(=O)O[C@H]([C@H](C)C[C@@H]2CC[C@@H](OC(=O)C(C)(CO)CO)[C@H](OC)C2)CC(=O)[C@H](C)/C=C(\C)[C@@H](O)[C@@H](OC)C(=O)[C@H](C)C[C@H](C)/C=C/C=C/C=C/1C,–,10.2 µM (active)
c1cc(NC2CCNCC2)nc(-c2cnc3ccccn23)c1,–,0.0206 µM (active)
CCC(=O)O[C@]1(C(=O)CCl)[C@@H](C)C[C@H]2[C@@H]3C[C@H](F)C4=CC(=O)C=C[C@]4(C)[C@@]3(F)[C@@H](O)C[C@@]21C,–,18.4 µM (active)
C=C1C(=O)OC2/C=C(\CO)CC/C=C(\C=O)C(OC)C(OC(=O)C(C)CC)C12 (centres undefined),–,2.52 µM (active)
CC1(C)NC2N(C1=O)c1ccccc1C2(O)CC(C(=O)O)n1cnc2ccccc2c1=O (centres undefined),95.7% [at 17.3 µM],–
COC(CCc1ccc(O)cc1)CC(=O)CCc1ccc(O)cc1 (centres undefined),–,14.3 µM (active)
O=C(c1ccccc1)c1ccc2nc(NC(=O)c3csc(C4CCN(c5ncnc6ccsc56)CC4)n3)[nH]c2c1,–,2.31 µM (active)
COC(=O)C1=COC(O[C@@H]2O[C@H](CO)[C@@H](O)[C@H](O)[C@H]2O)[C@H]2[C@@H]1[C@H](OC(=O)CCc1ccc(O)cc1)C[C@]2(C)O (some centres undefined),96% [at 17.3 µM],–
Cc1c(-c2ccc3c(c2)OCO3)oc2ccc(C(O)C(C)O)cc12 (centres undefined),–,12.8 µM (active)
O=C1NC(Cc2ccc(O)cc2)C(=O)N2CCCC12 (centres undefined),74.2%,–
O=C1CC2(CCCC2)[C@H](O)C(=O)N1CCCCN1CCN(c2ncccn2)CC1,75.7%,–
CC1CCC2(NC1)OC1CC3C4CC=C5CC(O[C@@H]6O[C@H](CO)[C@@H](O[C@@H]7O[C@@H](C)[C@H](O)[C@@H](O)[C@H]7O)[C@H](O)[C@H]6O[C@@H]6O[C@@H](C)[C@H](O)[C@@H](O)[C@H]6O)CCC5(C)C4CCC3(C)C1C2C (some centres undefined),–,5.51 µM (active)
CC(C)=CCCC1(C)/C=C/C(OC(=O)C=C(C)C)C(C)(O)/C=C/C(=O)/C(CO)=C\C1 (centres undefined),–,2.52 µM (active)
O=C(O)/C=C/c1cc2c(cc1O[C@@H]1O[C@H](CO)[C@@H](O)[C@H](O)[C@H]1O)OCO2,69.4%,–
O=C(O)c1cccc(CN2C(=O)/C(=C(\c3ccccc3)c3ccc(Cl)cc3)c3ccccc32)c1,–,20.6 µM (active)
C[C@]12CC/C(=N\OCC(=O)O)C=C1CC[C@@H]1[C@@H]2[C@@H](O)C[C@@]2(C)[C@H]1CC[C@]2(O)C(=O)CO,106%,–
